Screening results from PubChem BioAssay.
TGFb SMAD3 inh – blocks TGF-b signaling. Potency, µM (doses to about 46.1 µM), for the others: at the top dose activity, negative = inhibition, usual class: inhibitors. 410,000 compounds, 1.2% hits. AID 588855. HepG2 CAGA-GFP TGF-b/SMAD3 reporter, GFP fluorescence, 18 h; TGF-beta stimulated, 500 pg/mL final; also: potency is read from the fitted curve at half-maximal effect; % is scaled to controls: 0 for no effect and ±100 for the full control effect; nearly all actives have a fitted effect of over 65% in size
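Inhibition of TGF-beta-driven CAGA-GFP reporter expression in HEPG2 cells is measured by cellular GFP fluorescence after 18 h stimulation with 500 pg/mL recombinant TGF-beta in 1% FBS medium at 37 degrees C.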
HepG2 viability – kills HepG2 cells in TGF-b inhibitor counter-screen; HepG2 CAGA-GFP viability, ATP luminescence, 18 h; Potency, µM (top dose mostly 46.1 µM), for the others: at the highest dose activity change, negative = cytotoxicity, usual class: cytotoxic; 410,000 compounds, 0.76% hits; also: potency is read from the fitted curve at half-maximal effect
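CellTiter-Glo luminescence gave cytotoxicity after 18 hours at 37 degrees C. The cells were HepG2 CAGA-GFP in 1% FBS DMEM, stimulated with 500 pg/mL TGF-beta after compound addition. %Activity was normalised to no-cell wells (complete cell-killing) and DMSO (no toxicity), and curves were fitted and classified.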
Giardia killer – Giardia lamblia killing; Giardia lamblia trophozoite viability; activity change, % at 7.66 µM, hits read low; 340,000 compounds, 0.15% hits; AID 540267; in the data active = activity change below about -80%; inconclusive = between about -30% and that limit;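 also: parasites exposed to compound for two days anaerobically before the ATP read; % is scaled to controls: 0 for no effect and ±100 for the full control effect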
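Viability, read as ATP luminescence: trophozoites at 100 cells/well, compound added, 48 hrs anaerobic at 37 deg C, then 15-30 min room-temperature development before reading.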
HT1080NT lethal – kills 2HG-producing HT-1080-NT fibrosarcoma cells; HT-1080-NT fibrosarcoma viability, CellTiter-Glo ATP luminescence, 48 h; Potency, µM (doses to about 46.1 µM), without a hit: at the top dose activity, negative = less viability, actives largely listed as cytotoxic; 360,000 compounds, 1.6% hits;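 also: NT is the 2HG producing partner of a matched IDH1 knockdown line; potency is read from the fitted curve at half-maximal effect; 0% = DMSO-treated cells and -100% = media-only wells without cells; nearly all actives have a fitted effect of over 55% in size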
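Toxicity toward the 2HG-producing NT line was scored as %Activity, normalised to DMSO and no-cell wells, from CellTiter-Glo luminescence after 48 hours' treatment.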
IL-1B inflam inh – blocks inflammasome-driven IL-1 beta release; THP-1 LPS/ATP IL-1B secretion, AlphaLISA, 16 h; hits give low values; activity change, % at 57.5 µM; 360,000 compounds, 4.7% hits; in the data active = activity change below about -50%; inconclusive = mostly about -30% to -49%; also: % is scaled to controls: 0 for no effect and ±100 for the full control effect
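Secreted IL-1B measured by AlphaLISA bead assay after 16 h compound exposure of THP-1 cells; compounds (final up to 57.5 uM) added 1 h before LPS (250 ng/mL) and ATP (1.25 mM) stimulation; lower signal means less secretion.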
HT1080 IDH1KD tx – HT-1080 IDH1 knockdown cell toxicity (counter line); HT-1080 IDH1 knockdown viability, ATP luminescence, 48 h; Potency, µM (series often up to 46.1 µM), for the others: at the top dose activity, negative = toxicity, usual class: cytotoxic; 360,000 compounds, 2% hits; AID 686971;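 also: potency is read from the fitted curve at half-maximal effect; 0% = DMSO wells and -100% = cell-free medium wells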
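IDH1KD HT-1080 cells, 750/well, RPMI + 5% FBS; compound pinned after 2 h settling; 48 h, 37 °C; CellTiter-Glo luminescence; % activity normalised to DMSO and no-cell wells; curves fitted, classed by r2 and efficacy.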
Numbers without * were called inactive; [ ] = another dose, or the depositor's remark. Rows were chosen to be rich in hits. Some 6.5% of all compounds tested hit in one or more screens of this group. Unless noted, calls follow the shape of the dose curve; as a rule, active = well fitted curve in the direction sought with a large enough effect; inconclusive = small, poorly fitted or top-dose-only effect, or another doubt; inactive = no such curve, though single readings can be large; an effect the other way counts as inactive or inconclusive.

CCOc1ccc2nc(NC(=O)Nc3ccccc3)sc2c1 was read as TGFb SMAD3 inh -4.1%, HepG2 viability -15.6%, Giardia killer 0.3, HT1080NT lethal -3.0%, IL-1B inflam inh -5.7 and HT1080 IDH1KD tx -21.8%.
`COc1ccc(CNC(=O)CCNC(=O)N2CCn3c2nc2ccccc23)cc1` gave TGFb SMAD3 inh -2.7%, HepG2 viability 0.9%, Giardia killer 1.3, HT1080NT lethal 11.3%, IL-1B inflam inh -8.8 and HT1080 IDH1KD tx 7.1%.
Cc1ccc(-n2ncc(C(=O)Nc3cc(Cl)cc(Cl)c3)c2C2CCNCC2)cc1C was read as TGFb SMAD3 inh inconclusive, HepG2 viability -109.5%, Giardia killer inconclusive, HT1080NT lethal inconclusive, IL-1B inflam inh -19.0 and HT1080 IDH1KD tx 20.6µM*.
For CCCCCN(C(=O)CN1CCC(Cc2ccccc2)CC1)c1c(N)n(CCCC)c(=O)[nH]c1=O the results were TGFb SMAD3 inh 0.0%, HepG2 viability 13.1%, Giardia killer 21.3, HT1080NT lethal -8.8%, IL-1B inflam inh -78.1* and HT1080 IDH1KD tx -9.1%.
`Cc1cc(C(=O)N/N=C/c2ccc3c(c2)OCO3)c2ccccc2n1` gave TGFb SMAD3 inh -12.2%, HepG2 viability -2.2%, Giardia killer -9.7, HT1080NT lethal inconclusive, IL-1B inflam inh 99.2 and HT1080 IDH1KD tx 4.11µM*.
`CN1CCc2cc3c(c4c2[C@H]1[C@H](O)c1ccccc1-4)OCO3` gave TGFb SMAD3 inh inconclusive, HepG2 viability -10.4%, Giardia killer 0.4, HT1080NT lethal 1.7%, IL-1B inflam inh -62.0* and HT1080 IDH1KD tx -1.7%.
For CCOC(=O)CSc1nnc([C@H](C)NC(=O)OC(C)(C)C)o1 the results were TGFb SMAD3 inh inconclusive, HepG2 viability 10.1%, Giardia killer -4.7, HT1080NT lethal 14.1%, IL-1B inflam inh 30.2 and HT1080 IDH1KD tx 13.9%.
For Cc1ccc(NC(=O)CCC(=O)N/N=C/c2ccccc2O)cc1 the results were TGFb SMAD3 inh -29.7%, HepG2 viability -22.2%, Giardia killer -11.1, HT1080NT lethal inconclusive, IL-1B inflam inh 111.7 and HT1080 IDH1KD tx inconclusive.
`CC(NC(=O)C1CCN(Cc2ccc(Oc3ccccc3)cc2)CC1)c1cccc2ccccc12` (stereo not drawn) gave TGFb SMAD3 inh inconclusive, HepG2 viability -56.3%, HT1080NT lethal inconclusive, IL-1B inflam inh -24.4 and HT1080 IDH1KD tx 10.3µM*.
For C/C(=N\Nc1nc2ccccc2[nH]1)c1ccc2c(c1)OCCO2 the results were TGFb SMAD3 inh -20.4%, HepG2 viability 0.4%, Giardia killer 6.7, HT1080NT lethal -27.6%, IL-1B inflam inh -54.1* and HT1080 IDH1KD tx inconclusive.
`CN(CC(=O)Nc1ccc(Cl)c(Cl)c1)C(=O)C12CC3CC(CC(C3)C1)C2` gave TGFb SMAD3 inh 16.6%, HepG2 viability 3.2%, Giardia killer -6.7, HT1080NT lethal -0.5%, IL-1B inflam inh -54.1* and HT1080 IDH1KD tx -26.9%.
`Clc1ccccc1Cn1c(/C=C/c2ccco2)nc2ccccc21` gave TGFb SMAD3 inh inconclusive, HepG2 viability -39.3%, Giardia killer -7.9, HT1080NT lethal inconclusive, IL-1B inflam inh inconclusive and HT1080 IDH1KD tx 23.1µM*.
Screening COc1cccc(OC)c1C(=O)Nc1cccc(NC(=O)c2cccs2)c1 returned TGFb SMAD3 inh -26.8%, HepG2 viability -19.0%, Giardia killer -3.9, HT1080NT lethal 0.7%, IL-1B inflam inh 0.0 and HT1080 IDH1KD tx 0.8%.
For CC(=O)NNC(=O)c1[nH]c2ccc(Br)cc2c1-c1ccccc1 the results were TGFb SMAD3 inh inconclusive, HepG2 viability -15.4%, Giardia killer 6.7, HT1080NT lethal inconclusive, IL-1B inflam inh 12.1 and HT1080 IDH1KD tx inconclusive.
`COc1cccc(CNC(=O)C2CCCN(S(=O)(=O)N(C)c3ccc(F)cc3)C2)c1OC` (stereo not drawn) gave TGFb SMAD3 inh inconclusive and HepG2 viability -33.8%.
For COc1ccc(CN(C(=O)Cc2c[nH]c3ccccc23)C(C(=O)NC2CCCCC2)c2ccc(C)o2)cc1 (stereo not drawn) the results were TGFb SMAD3 inh inconclusive, HepG2 viability -29.5%, Giardia killer 7.7, HT1080NT lethal -13.4%, IL-1B inflam inh -58.9* and HT1080 IDH1KD tx inconclusive.
COc1ccc2c(c1OC)C(=O)OC2C1c2c(cc3c(c2OC)OCO3)CCN1C (stereo not drawn) was read as TGFb SMAD3 inh 6.7%, HepG2 viability 4.8%, Giardia killer 25.3, HT1080NT lethal inconclusive, IL-1B inflam inh -10.0 and HT1080 IDH1KD tx -20.1%.
For CN1c2cc(Cl)ccc2-c2nc(SCC(=O)Nc3ccc(F)cc3F)ncc2S1(=O)=O the results were TGFb SMAD3 inh -2.1% and HepG2 viability -18.1%.
`Cc1nnc(N/N=C/c2cc([N+](=O)[O-])c(N3CCC(C)CC3)cc2N2CCC(C)CC2)n1N` gave TGFb SMAD3 inh -12.7%, HepG2 viability -96.1%, Giardia killer 5.9, HT1080NT lethal -5.0%, IL-1B inflam inh -68.0* and HT1080 IDH1KD tx -18.0%.
`COc1ccc(CN(CCC(c2ccc(F)cc2)C2CCOC(C)(C)C2)C(=O)c2ccco2)cc1` (stereo not drawn) gave TGFb SMAD3 inh inconclusive, HepG2 viability -32.7%, Giardia killer -6.3, HT1080NT lethal inconclusive, IL-1B inflam inh -103.2* and HT1080 IDH1KD tx 25.9µM*.
`CN(C)c1ccc2nc3ccc(=O)cc-3sc2c1` gave TGFb SMAD3 inh inconclusive, HepG2 viability -104.2%, HT1080NT lethal inconclusive, IL-1B inflam inh -15.8 and HT1080 IDH1KD tx inconclusive.
Screening COc1cccc(Nc2nc(C(N)C3CCCCC3)cs2)n1 (stereo not drawn) returned TGFb SMAD3 inh inconclusive, HepG2 viability 15.8µM*, HT1080NT lethal inconclusive, IL-1B inflam inh 0.0 and HT1080 IDH1KD tx 16.4µM*.
Screening CCOC(=O)N1CCN(C(=O)CSCC(=O)Nc2nc(-c3ccc(-c4ccccc4)cc3)cs2)CC1 returned TGFb SMAD3 inh -25.4%, HepG2 viability -26.0%, Giardia killer -1.1, HT1080NT lethal inconclusive, IL-1B inflam inh 27.1 and HT1080 IDH1KD tx inconclusive.
For C=CCNc1nc(NCCOc2ccccc2Cl)c2sc(-c3ccccc3)cc2n1 the results were TGFb SMAD3 inh inconclusive, HepG2 viability -52.8%, HT1080NT lethal 18.4µM*, IL-1B inflam inh -110.9* and HT1080 IDH1KD tx inconclusive.
